According to PubChem BioAssay (NCI):
Where “and” joins values, the source holds several entries; their conditions need not be identical. Identical values can stand only once. About 83,000 compounds went through this panel and 20% of them were active in at least one assay; those are over-represented in the sample as a whole.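 Note: values are percent growth. 100 is the growth of untreated cells, values between 100 and 0 indicate rising inhibition; between -100 and 0 indicates cell death.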 Calls of active or inactive are those of the source.

These molecules were tested on HL-60(TB) leukemia (assay: NCI-60 one-dose screen, 48 h (100 = growth as untreated, 0 = no growth, -100 = all killed)). Details: 10 µM.
Procedure: Growth inhibition of the HL-60(TB) human tumor cell line is measured as a screen for anti-cancer activity. Cells are grown in 96 well plates and exposed to the test compound for 48 hours. Compounds are tested at a single concentration, which is 10^-5 M for most compounds. The reported endpoint is percent growth (GI% or GIPRCNT), where numbers from 0 - 100% represent growth inhibition, and numbers from -100% - 0 represent cell death. For example, a value of 40 represents 60% growth inhibition. A value of 0 means no net growth occurred over the course of the experiment. A value of -40 indicates 40% of cells at the beginning of the experiment died by the end of the experiment. A value of -100 means all cells are dead at the end of the experiment.
NCI-60 Human Tumor Cell Lines Screen was performed using the standard one-dose NCI protocol, which is described in more detail at https://dtp.cancer.gov/discovery_development/nci-60/default.htm.
Compounds with GIPRCNT values below 10 were considered active. Activity score was based on GIPRCNT using the following formula: […]
Score is 0 for GIPRCNT values of 100 or above, 50 for GIPRCNT values of 0, and 100 for GIPRCNT values of -100.
For `COc1ccc(/C=C(\C)[N+](=O)[O-])cc1OC`, the growth was -38.4% (active). With `O=C1C=Cc2ccccc2C1=O` the growth was 87.3% (inactive). With `COC(=O)C1C(O)C(C)C(O)C(C)/C=C\C=C(C)C(=O)Nc2c(C)c(OC(C)=O)c3c(c2O)C(=O)C(C)=C2OCOC(=C23)C(C)=CC(C)(O)C(O)C(C)C1O` (stereo not given) the growth was 72.3% (inactive). `[Cl][Hg][c]1ccc(Cl)s1` was tested, and the growth was -17.2% (active). `CN(C)CC1(N)C(=O)NC(=O)NC1=O` was tested, and the growth was 97.5% (inactive). For `CC(=O)[O][Hg][c]1c(C)c(C)cc(C)c1C`, the growth was -13.1% (active). `O=[N+]([O-])c1ccc(N2CCOCC2)c2c1no[n+]2[O-]` was tested, and the growth was -16.7% (active). For `COc1cc2c(c(OC)c1OC)-c1ccc(O)c(=O)cc1[C@@H](NC(C)=O)CC2`, the growth was 36% (inactive). `COS(=O)(=O)c1ccccc1` was tested, and the growth was 106% (inactive). In the case of `ClCc1ccc2ccccc2n1`, the growth is reported as 66.3% (inactive). `C[CH2][Hg][S]c1ccccc1C(=O)O` was tested, and the growth was -17.6% (active). With `O=[P+](O)c1ccccc1` the growth was 106% (inactive). With `CC(Cc1ccc2c(c1)OCO2)NN` (stereo not given) the growth was 81.8% (inactive). With `NNc1ccccc1` the growth was 5.84% (active). In the case of `C/C1=C\[C@H](C)C[C@H](C)OC(=O)C[C@H](c2ccc(O)cc2)NC(=O)[C@@H](Cc2c(Br)[nH]c3ccccc23)N(C)C(=O)[C@H](C)NC(=O)[C@@H](C)C1`, the growth is reported as -44% (active). In the case of `O=[N+]([O-])/C=C/c1ccc([N+](=O)[O-])cc1`, the growth is reported as 17.1% (inactive) and 55.2% (inactive). In the case of `CC(C)(C)OOC(=O)/C=C\C(=O)OOC(C)(C)C`, the growth is reported as 74.6% (inactive). For `COC12c3c(C)cc(O)c4c(=O)occ(c34)C(=O)C1C13COC(=O)c4c(O)cc(C)c(c41)C(=O)C2C3OC(C)=O` (stereo not given), the growth was 100% (inactive). For `Cc1cc([N+](=O)[O-])c2ccccc2[n+]1[O-]`, the growth was 41% (inactive) and -30.6% (active). For `C[C@]12CC[C@H]3[C@@H](CCC4=CC(=O)CC[C@@H]43)[C@@H]1CC[C@@H]2OC(=O)N(CCCl)N=O`, the growth was -22.6% (active). For `O=C(CCl)Nc1ccc(Cl)cc1`, the growth was 66.3% (inactive). In the case of `O=[N+]([O-])c1ccc(Br)c([N+](=O)[O-])c1`, the growth is reported as 43% (inactive). `Oc1c(I)cc(I)cc1I` was tested, and the growth was 105% (inactive). For `Cn1c(O)c(N=O)c(=O)n(C)c1=O`, the growth was 96.6% (inactive) and 101% (inactive). In the case of `COc1cc([N+](=O)[O-])c2ncccc2c1[N+](=O)[O-]`, the growth is reported as 65.5% (inactive). `Oc1c(Cl)cc(Cl)c2ccccc12.[Cu+2]` was tested, and the growth was 92% (inactive). For `N#CCc1ccccc1`, the growth was 105% (inactive). In the case of `COc1ccccc1/C=C/[N+](=O)[O-]`, the growth is reported as 6.74% (active). In the case of `O=C(O)c1cc(Cc2ccc(O)c(C(=O)O)c2)ccc1O` (tested in a mixture with another compound), the growth is reported as 21.3% (inactive). In the case of `COc1cc(/C=C(/C)[N+](=O)[O-])ccc1O`, the growth is reported as -17.3% (active) and -34.3% (active). `C#CC1(O)CCC(C(C)(C)C)CC1` (stereo not given) was tested, and the growth was 140% (inactive). In the case of `COc1ccc2c(ccc3oc([N+](=O)[O-])cc32)c1`, the growth is reported as -31.4% (active). In the case of `[Cl][Hg][c]1ccc2ccccc2c1`, the growth is reported as -20.3% (active). `CC/C(=C/c1ccc(OC)cc1OC)[N+](=O)[O-]` was tested, and the growth was 15.7% (inactive). `COC12C(COC(N)=O)C3=C(C(=O)C(C)=C(N)C3=O)N1CC1C2N1C` (stereo not given) was tested, and the growth was -23.2% (active). For `CN(CCCl)c1ccc(/C=C/C2=[N+](C)c3ccccc3C2(C)C)cc1`, the growth was -29.5% (active). `S=C=NCCc1ccccc1` was tested, and the growth was 9.55% (active). `C/C(=C\c1ccc(Cl)c(Cl)c1)[N+](=O)[O-]` was tested, and the growth was -26.5% (active) and 83.5% (inactive). `O=c1[nH]c2ccccc2n1C1CCN(CCCC(c2ccc(F)cc2)c2ccc(F)cc2)CC1` was tested, and the growth was -41.7% (active) and -41.6% (active). `O=C1CCC(=O)N1SC(Cl)(Cl)Cl` was tested, and the growth was 100% (inactive).
